Laboratory results from PubChem BioAssay AID686971 (National Center for Advancing Translational Sciences (NCATS), 2013).
In all, about 360,000 compounds went through this assay and about 7,500 (2.1%) were called active. Inconclusive results (about 8%) are left out. Shown is part of a subset that was picked to be rich in actives. Values without a mark were called inactive. The call rests on the fitted dose curve; in most records, active means well fitted cell-killing curve with a large enough effect; inconclusive means small, poorly fitted or top-dose-only effect, or effect the other way, or another doubt; inactive means no such curve, though single readings can be large or run the other way.

Experiment: qHTS for induction of synthetic lethality in tumor cells producing 2HG: qHTS for the HT-1080-IDH1KD cell line;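 on activity, negative = toxicity: 0% = DMSO wells and -100% = cell-free medium wells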
Conditions: HT-1080 IDH1 knockdown viability, ATP luminescence, 48 h; series mostly up to 46.1 µM; activity, negative = toxicity: at the top concentration
Summary of the method: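 Using the IDH1-knockdown HT-1080 line run in the same batch and compound series as the NT line, viability after 48 h at 37 °C was determined by CellTiter-Glo luminescence and expressed as % activity.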
Potency means the concentration at half of the fitted maximal effect.

| Structure (SMILES) | activity, negative = toxicity | Potency |
| --- | --- | --- |
| COc1ccc(S(=O)(=O)N2CCC(C(=O)NCCC(=O)NCCc3cccc(F)c3)CC2)cc1 | 3.72% |  |
| O=C(NCc1ccc2c(c1)OCO2)c1cc(F)c(F)cc1Cl | 11.4% |  |
| CCCNC(=O)C1(C)CCN1C(=O)C1(c2ccccc2)CC1 (stereo not drawn) | 19.9% |  |
| O=C(CSc1ccccc1)Nc1nnc(/C=C/c2ccccc2)s1 |  | 18.4 µM (active) |
| S=C(Nc1ccc(Br)cc1Cl)NC1CCN(Cc2ccccc2)CC1 |  | 20.6 µM (active) |
| CCOC(=O)N1CCN(C(=O)C[C@@H]2C[C@@]3(C(=O)OC)CCCCC=C3N(CCC3=CCCCC3)C2=O)CC1 | -21.7% |  |
| COCCNc1nc(Nc2ccccc2Cl)c2sc(-c3ccccc3)cc2n1 | -1.87% |  |
| Cc1ccc(-c2nc3c(Cl)cc(C(F)(F)F)cn3c2Cc2cccc(Cl)c2)cc1 | 10.7% |  |
| CCC(=O)c1ccc(N2CCN(C(=O)c3cc([N+](=O)[O-])ccc3F)CC2)c(F)c1 | 2.7% |  |
| C=CCNc1nc(N)c([N+](=O)[O-])c(NC2CCCCC2)n1 | -6.58% |  |
| O=c1[nH]c(CCl)nc2cc(-c3ccc(Cl)cc3)sc12 |  | 11.6 µM (active) |
| O=C(Nc1ccc(Cl)cc1)c1csc([C@H]2C[C@H](O)[C@@H](CO)O2)n1 | -8.66% |  |
| COCC(C)OC(=O)c1c(N)n(CCCN2CCOCC2)c2nc3ccccc3nc12 (stereo not drawn) | -6.94% |  |
| Cc1ccc2nc(Nc3ccccc3O)nc(-c3ccccc3)c2c1 | -0.715% [at 9.24 µM] |  |
| O=C(NNC(=O)c1ccc(Cl)cc1Cl)c1cccs1 | 1.43% |  |
| O=S1(=O)CC(N2CCSCC2)CN1Cc1cn(Cc2cccc(Cl)c2)nn1 (stereo not drawn) | 1.27% |  |
| O=S(=O)(O)c1nc2ccccc2n1Cc1ccc(Cl)cc1Cl | -15.2% |  |
| CNN/C(N=Cc1ccc([N+](=O)[O-])s1)=N\S(=O)(=O)c1cc(C)c(Cl)cc1SCc1ccccc1 | 0.716% |  |
| COc1cc(/C=N/NC(=O)c2cc(-c3ccccc3C)nc3ccccc23)cc(OC)c1O | -16.2% |  |
| CCc1ccc2c(c1)NC(=O)C2(C)Cc1ccc(OC(F)(F)F)cc1 (stereo not drawn) |  | 23.1 µM (active) |
| Cc1ccc(-c2ccc(CN3C(C(C)C)C(=O)N(Cc4cn(CCC5OCCCO5)nn4)CCS3(=O)=O)cc2)cc1 (stereo not drawn) | -7.51% |  |
| COc1ccc(NC(=O)c2sc(=O)n(Cc3ccc(S(=O)(=O)N(C)C)cc3)c2C)cc1 | -1.83% |  |
| C=C1c2c(Cl)ccc(O)c2C(O)=C2C(=O)[C@]3(O)C(O)=C(C(N)=O)C(=O)[C@@H](N(C)C)[C@@H]3[C@@H](O)C12 (stereo partly drawn) |  | 18.4 µM (active) |
| CC(C)(C)C(=O)c1c(N)[nH]c(C(=O)c2ccccc2)c1-c1ccc(F)cc1 | 8.65% |  |

| Structure (SMILES) | activity, negative = toxicity | Potency |
| --- | --- | --- |
| COC(=O)[C@]12CCCCC=C1N(Cc1cccc3ccccc13)C(=O)[C@H](CC(=O)N1CCOCC1)C2 | -1.79% |  |
| COc1ccc(-c2cc(C)nc3nc(N)nn23)cc1 | -1.58% |  |
| O=C1C(=O)N(c2ccccc2)C(c2ccccc2)C1c1ccccc1 (stereo not drawn) | -0.624% |  |
| Cc1ccc(O)c(CNc2nc3ccccc3[nH]2)c1 | -0.158% |  |
| Cc1onc(-c2ccccc2)c1-c1nnc(COC(=O)c2ccc(N(C)C)cc2)o1 | -11.6% |  |
| Cc1nc(C(F)(F)F)ccc1C(=O)N1CCC1(C)C(=O)NS(=O)(=O)c1ccccc1 (stereo not drawn) | 6.16% |  |
| Cc1[nH]c2ccccc2c1C(=O)C(=O)NCc1nnnn1-c1cccc(F)c1 | 0.987% |  |
| Cc1ccc(C(=O)N/N=C/c2cccc3ccccc23)cn1 | 6.84% |  |
| O=C(O)C(=Cc1ccc([N+](=O)[O-])cc1)CCc1ccccc1 | -4.63% |  |
| COc1ccc(NC(=O)C2Cc3c(-c4cccc(NC(C)=O)c4)ccnc3O2)cc1OC (stereo not drawn) | -14.7% |  |
| Cc1cc(C(=O)CCC(=O)NNC(=O)c2ccccc2O)c(C)s1 | -1.01% |  |
| COc1ccc(C(C(=O)NCc2ccccc2)n2c(=O)c(-c3ccccc3)nc3ccccc32)cc1 (stereo not drawn) | -15.2% |  |
| C#CCNC(=O)C[C@@H]1C[C@@]2(C(=O)OCC)CCCC=C2N(Cc2ccco2)C1=O | 8.96% |  |
| COc1ccc(C=C2CCC3C(CCCC34OCCO4)C2=O)cc1 (stereo not drawn) | -0.459% |  |
| CN(C)S(=O)(=O)Oc1ccccc1C(=O)Nc1ccccc1Cl | 11% |  |
| O=C(Nc1ccc(Cl)cc1)Nc1nnc(/C=C/c2ccccc2)s1 | -6.97% |  |
| Cn1c(CC(=O)NNC(=O)c2ccccc2F)nc2ccccc21 | 0% |  |
| COc1ccc(CNC(=O)Cc2ccc(-c3ccccc3)cc2)cc1OC |  | 14.6 µM (active) |
| Cc1nn(-c2ccccc2)c(Cl)c1/C=N/NC(=O)c1nn(C)cc1[N+](=O)[O-] | -29.8% |  |
| OCCc1ccc(NCCc2ccco2)cc1 | 9.4% |  |
| COc1ccc(S(=O)(=O)/N=C2\C=C(NS(=O)(=O)c3ccccc3)C(=O)c3ccccc32)cc1 |  | 20.6 µM (active) |
| CC1(C)CC(=O)C=C(c2ccc(COC(=O)c3cc(F)cc(F)c3)cc2)C1=O | -10% |  |
| O=C(Cc1ccc(-c2ccccc2)cc1)NC(c1ccccc1)c1ccccc1 | -29.4% |  |
| Oc1ccc(/C=N/Nc2nc(-c3ccccc3F)nc3ccccc23)c(O)c1 |  | 11.6 µM (active) |

| Structure (SMILES) | activity, negative = toxicity | Potency |
| --- | --- | --- |
| CCc1nc2c(OCC(N)=O)cccn2c1N(C)C(=O)c1ccc(OC)cc1 | 3.04% |  |
| O=C(N/N=C/c1ccccc1O)C1CCCC1 |  | 23.1 µM (active) |
| Oc1ccc(/C=N/N(Cc2ccccc2)c2ccccc2)cc1 |  | 16.4 µM (active) |
| O=C(NC1CCCC1)C1c2ccccc2OCC(=O)N1Cc1ccccc1 (stereo not drawn) | 4.14% |  |
| COc1cc(NC(=O)C2=C(C)OCCS2)c(Cl)cc1C(=O)NCCCN1CCCC(C)C1 (stereo not drawn) | 1.32% |  |
| CC(C)CNC(=O)C1(C)CCCN1C(=O)CSc1ccccc1 (stereo not drawn) | 0.548% |  |
| Cc1ccc(OCC(=O)NCCCNC(=O)c2cccnc2)cc1C |  | 18.4 µM (active) |
| CC1Cc2[nH][nH]c(=O)c2C(C2CCCC2)O1 (stereo not drawn) | 2.64% |  |
| COC(=O)CSC1=C(C#N)C(c2ccccc2OC)C(C(=O)OC)C(=O)N1 (stereo not drawn) | 5.07% |  |
| CC1CCCCC1NC(=O)/C(C#N)=C/C=C/c1ccccc1[N+](=O)[O-] (stereo not drawn) |  | 4.61 µM (active) |
| COc1ccc(COC(=O)NC(C(=O)O)c2ccccc2)cc1 (stereo not drawn) | -4.08% |  |
| C[C@H](O)[C@@H]1C(=O)N2CCc3c([nH]c4ccccc34)[C@@H]2C[C@@H]1N(C)C(=O)Nc1ccc(F)cc1 | -2.42% |  |
| CCCCN1C[C@H](c2ccc(Br)cc2)[C@@H](CC(=O)Nc2ccc(Br)cc2)C1=O | -2.8% |  |
| CCCCN(CCCC)CCC(O)c1cc2c(Cl)cc(Cl)cc2c2cc(C(F)(F)F)ccc12 (stereo not drawn) |  | 20.6 µM (active) |
| COc1ccc(S(=O)(=O)N2CCCCC2c2cc(C(=O)NCc3ccc(F)cc3)no2)cc1 (stereo not drawn) | -12.8% |  |
| CC(OC(=O)c1ccc(NC(=O)CC#N)cc1)C(=O)Nc1ccc(S(=O)(=O)N2CCCC2)cc1 (stereo not drawn) | -9.1% |  |
| COC(=O)C[C@@H]1C=C[C@@H](NC(=O)c2ccc3c(c2)OCO3)[C@@H](CO)O1 | 23.1% |  |
| Nc1nc2cc(Cl)ccc2n1N | 8.14% |  |
| CC(=O)NN1C(=O)c2ccccc2NC1c1ccccc1 (stereo not drawn) | 5.4% |  |
| COc1ccc(NC(=O)C2(C)Cc3c(-c4ccc(C(N)=O)cc4)ccnc3O2)cc1 (stereo not drawn) | -4.38% |  |
| COc1ccc(/C=N/Nc2cc(N3CCOCC3)nc(C)n2)c(OC)c1 | -0.735% |  |
| CCOC(=O)N1CCN(S(=O)(=O)c2ccc(OC)cc2)CC1 | -2.16% |  |
| Cc1nnc(SC(C)C(=O)c2c[nH]c3ccccc23)n1C1CC1 (stereo not drawn) | 8.97% |  |
| Cc1c(/C=N\NC(=O)c2cc3ccccc3o2)c2ccccc2n1C |  | 18.4 µM (active) |

| Structure (SMILES) | activity, negative = toxicity | Potency |
| --- | --- | --- |
| CCC(=O)N1CCC(C)(C(=O)Nc2cc(OC)c(OC)c(OC)c2)C1 (stereo not drawn) | 26.5% |  |
| CC(=O)c1nn(-c2ccccc2)c(=Nc2ccccc2)cc1C | 2.41% |  |
| CC(C)OC(=O)c1ccc(NCc2cc(O)ccc2O)cc1Cl |  | 23.1 µM (active) |
| O=NN(CCCl)C(=O)NCCc1cccc[n+]1[O-] | 17.2% |  |
| Nc1nc(NCC2CCCO2)nc(Nc2ccccc2F)c1[N+](=O)[O-] (stereo not drawn) | 6.96% |  |
| CC(=O)Nc1cnc(-c2ccc(O)cc2C)cn1 | -2.01% |  |
| COc1ccc(-c2n[nH]c(C)c2-c2ccc(OC)c(OC)c2)c(O)c1 |  | 18.4 µM (active) |
| Cc1cc(Cl)ccc1C(=O)C1CCCN(C(=O)c2ccc3c(c2)OCO3)C1 (stereo not drawn) | -12% |  |
| O=C(C1CCCO1)N1CCN(C(=O)C23CC4CC(CC(C4)C2)C3)CC1 (stereo not drawn) | 14.9% |  |
| Cc1ccc(-c2csc(NC3OC(=O)c4ccccc43)n2)cc1 (stereo not drawn) |  | 11.6 µM (active) |
| COc1ccc(C(C)(NC(C)=O)c2nc(-c3ccc(S(C)(=O)=O)cc3)cs2)cc1 (stereo not drawn) | 8.14% |  |
| COc1ccc(CN2C[C@H]3CON(C)[C@H]3C[C@H]2c2ccc(-c3cccc(F)c3)cc2)cc1 | -23% |  |
| COc1ccc(C(C#N)=C2C=CC(=NO)c3ccccc32)cc1 |  | 0.517 µM (active) |
| COc1ccc(C(CNC(=O)CSc2ccccc2)N2CCOCC2)cc1 (stereo not drawn) | 5% |  |
| OC[C@@H]1CN(Cc2ccc(Cl)cc2)C[C@H](n2cnc3c(NCc4ccncc4)ncnc32)O1 | 15.5% |  |
| O=C(/C=C/c1ccc(N2CCOCC2)cc1)c1ccccc1 | -25.3% |  |
| COc1ccc2sc(N(CCCN(C)C)C(=O)c3ccc(S(=O)(=O)N(C)C4CCCCC4)cc3)nc2c1 | -0.544% |  |
| CCC1OC(C2CC2)CC2=C1C(=O)OC(C)(C)O2 (stereo not drawn) | 0.481% |  |
| CC(=O)c1cccc(-c2cnc3c(NC=O)cc(-c4cccc(C(=O)N(C)C)c4)cn23)c1 | -0.766% |  |
| CCC1(CC)Cc2ccccc2-c2nc(CCl)[nH]c(=O)c21 | -20.6% |  |
| Cc1cccc2nc(CSc3nc4[nH]ncc4c(=O)n3-c3cccc(Cl)c3)cc(=O)n12 | 2.66% |  |
